In the library only some 27% were active in any assay of this set; here they are far more common.
Cav32 inh: human Cav3.2 channel inhibition, primary screen. B-score at 10 µM. AID 449739. actives 4% (n = 100,000). Cav3.2-expressing cells, Fluo-4 calcium fluorescence FDSS; hits give low values;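 active = single-dose well whose peak fluorescence ratio is a statistical outlier from its plate by either plate-standardised score or position-corrected B-score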
CYP2C19 act: increases human CYP2C19 enzyme activity. recombinant CYP2C19, luciferin-H EGE luminescence; hits give high values; 0 = fully inhibited enzyme, 1 = untreated enzyme. activation factor at 5 µM. 96,000 tested, under 10 active;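 active = activation factor of at least 2 at 5 µM in the primary screen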
CYP2C19 inhib: inhibitors of human CYP2C19; inhibition, % at 5 µM; CYP2C19 Supersomes, luciferin-H EGE luminescence, 30 min; AID 778; actives 21% (n = 96,000); P33261;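 active = CYP2C19 inhibition above a set limit at 5 µM in the primary screen, cut at about 50% in these data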
CYP2C9 act: activators of human CYP2C9. P11712. recombinant CYP2C9, luciferin-H conversion, luminescence; hits give high values; factor 1 = untreated enzyme, 0 = blocked. activation factor at 5 µM. actives 1.4% (n = 96,000);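 active = activation factor of 2 or more for CYP2C9 at a 5 µM dose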
CYP2C9 inh: inhibitors of human CYP2C9. CYP2C9 Supersomes, luciferin-H conversion, luminescence. actives 20% (n = 96,000). inhibition, % at 5 µM. P11712;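 active = blocking of liver enzyme CYP2C9 beyond about 50% at 5 µM, limit read from the data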
Pyk2 oligo antag: Pyk2 (human) oligomerization antagonism. Q14289. Q293 cells, Pyk2 FERM NanoBiT luminescence; hits give low values. z-score (the deposit names both 25 µM and 10 µM). actives 0.83% (n = 99,000). AID 1347419;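 active = Z-score of -3 or lower, scaled per plate to the spread of control and sample wells; inactive = z-score above -3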;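 also: negative z-score means lost luminescence so less FERM oligomerization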
Target sequence (Q14289 whole entry, looked up): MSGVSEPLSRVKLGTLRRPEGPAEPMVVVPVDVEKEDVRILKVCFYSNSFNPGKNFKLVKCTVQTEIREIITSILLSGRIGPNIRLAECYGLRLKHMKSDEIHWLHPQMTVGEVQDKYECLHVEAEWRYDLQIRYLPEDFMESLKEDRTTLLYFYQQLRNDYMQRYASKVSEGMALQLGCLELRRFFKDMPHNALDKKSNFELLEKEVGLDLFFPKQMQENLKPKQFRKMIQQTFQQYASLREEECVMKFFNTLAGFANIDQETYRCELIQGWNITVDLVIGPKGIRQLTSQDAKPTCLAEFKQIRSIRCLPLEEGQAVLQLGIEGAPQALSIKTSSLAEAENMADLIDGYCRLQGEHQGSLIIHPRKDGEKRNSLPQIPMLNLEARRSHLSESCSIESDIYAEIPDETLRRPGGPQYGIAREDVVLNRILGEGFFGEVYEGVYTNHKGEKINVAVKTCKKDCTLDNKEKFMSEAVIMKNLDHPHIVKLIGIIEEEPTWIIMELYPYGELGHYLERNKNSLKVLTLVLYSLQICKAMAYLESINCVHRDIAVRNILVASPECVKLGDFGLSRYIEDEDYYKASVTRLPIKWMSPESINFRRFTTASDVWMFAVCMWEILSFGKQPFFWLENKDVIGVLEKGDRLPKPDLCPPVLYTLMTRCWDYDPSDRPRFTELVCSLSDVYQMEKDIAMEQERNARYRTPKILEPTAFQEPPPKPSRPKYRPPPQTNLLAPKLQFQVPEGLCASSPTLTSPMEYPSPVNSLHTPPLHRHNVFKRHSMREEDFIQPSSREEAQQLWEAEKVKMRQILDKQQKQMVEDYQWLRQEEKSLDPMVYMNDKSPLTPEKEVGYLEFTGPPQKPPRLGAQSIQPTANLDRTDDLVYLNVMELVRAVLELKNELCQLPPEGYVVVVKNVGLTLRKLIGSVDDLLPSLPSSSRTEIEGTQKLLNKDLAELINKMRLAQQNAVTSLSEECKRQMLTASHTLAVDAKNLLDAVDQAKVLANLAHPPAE
A number is an active result.

Cc1ccc(S(=O)(=O)NC(CC(C)C)C(=O)NCc2ccco2)cc1 (configuration not stated) was read as Cav32 inh inactive, CYP2C19 act inactive, CYP2C19 inhib 54, CYP2C9 act inactive, CYP2C9 inh 56 and Pyk2 oligo antag inactive.
For Cc1cc(C)cc(OCC(=O)OCC(=O)c2c(N)n(C)c(=O)n(C)c2=O)c1 the results were Cav32 inh inactive, CYP2C19 act inactive, CYP2C19 inhib inactive, CYP2C9 act inactive, CYP2C9 inh inactive and Pyk2 oligo antag inactive.
For COc1ccc(OC)c(Nc2nc(-c3sc(C)nc3C)cs2)c1 the results were Cav32 inh inactive, CYP2C19 act inactive, CYP2C19 inhib 85.3, CYP2C9 act inactive, CYP2C9 inh 80.2 and Pyk2 oligo antag inactive.
For Cc1cc(NCc2ccccn2)nc2ccccc12 the results were Cav32 inh inactive, CYP2C19 act inactive, CYP2C19 inhib 56, CYP2C9 act 3, CYP2C9 inh inactive and Pyk2 oligo antag inactive.
Screening CCOc1ccc(Cl)cc1S(=O)(=O)N1CCCC1 returned Cav32 inh inactive, CYP2C19 act inactive, CYP2C19 inhib 53.4, CYP2C9 act 2.2, CYP2C9 inh inactive and Pyk2 oligo antag inactive.
For Cc1ccc(C)c2nc(SCC(=O)N3CCCc4ccccc43)c(C#N)cc12 the results were Cav32 inh inactive, CYP2C19 act inactive, CYP2C19 inhib inactive, CYP2C9 act inactive, CYP2C9 inh inactive and Pyk2 oligo antag inactive.
`Cc1ccc(N2CCN(C(=O)c3ccccc3)CC2)c(C)c1` gave Cav32 inh inactive, CYP2C19 act inactive, CYP2C19 inhib 96, CYP2C9 act inactive, CYP2C9 inh 76 and Pyk2 oligo antag inactive.
For COC(=O)[C@H](CC(C)C)NC(=O)N1CCN(c2cccc(C(F)(F)F)c2)CC1 the results were Cav32 inh inactive, CYP2C19 act inactive, CYP2C19 inhib inactive, CYP2C9 act inactive, CYP2C9 inh inactive and Pyk2 oligo antag inactive.
Cc1cccc(C(C)Nc2ccc([N+](=O)[O-])cn2)c1 (configuration not stated) was read as Cav32 inh -4.33, CYP2C19 act inactive, CYP2C19 inhib inactive, CYP2C9 act inactive, CYP2C9 inh 74.8 and Pyk2 oligo antag inactive.
For N#Cc1cc(-c2ccccc2)nnc1Oc1ccccc1Cl the results were Cav32 inh inactive, CYP2C19 act inactive, CYP2C19 inhib inactive, CYP2C9 act inactive, CYP2C9 inh inactive and Pyk2 oligo antag inactive.
CCCCn1c(N(CCOC(C)=O)C(C)=O)nc2ccccc21 was read as Pyk2 oligo antag inactive.
For COc1ccc(S(=O)(=O)N2CCCC(C(=O)NCc3ccncc3)C2)cc1Cl (configuration not stated) the results were Cav32 inh inactive, CYP2C19 act inactive, CYP2C19 inhib 100, CYP2C9 act inactive, CYP2C9 inh 98 and Pyk2 oligo antag inactive.
For Cc1ccc(S(=O)(=O)Nc2ccccc2C(N)=O)cc1 the results were Cav32 inh inactive, CYP2C19 act inactive, CYP2C19 inhib inactive, CYP2C9 act 2.1, CYP2C9 inh inactive and Pyk2 oligo antag inactive.
For O=C(CSc1nnc(-c2ccco2)o1)N1c2ccccc2CCc2ccccc21 the results were Cav32 inh inactive, CYP2C19 act inactive, CYP2C19 inhib 88.7, CYP2C9 act inactive, CYP2C9 inh 96.9 and Pyk2 oligo antag inactive.
For CC(=O)c1ccc(Nc2ncnc3c2oc2ccccc23)cc1 the results were Cav32 inh inactive, CYP2C19 act inactive, CYP2C19 inhib inactive, CYP2C9 act inactive, CYP2C9 inh inactive and Pyk2 oligo antag inactive.
Clc1ccccc1CN(Cc1ccccc1)c1ncnc2nc[nH]c12 was read as Cav32 inh -3.7, CYP2C19 act inactive, CYP2C19 inhib inactive, CYP2C9 act inactive, CYP2C9 inh inactive and Pyk2 oligo antag inactive.
Screening CC(C)(C)c1[nH]nc2c1C(c1ccc(OC(=O)c3ccco3)cc1)C(C#N)=C(N)O2 (configuration not stated) returned Cav32 inh inactive, CYP2C19 act inactive, CYP2C19 inhib 65.3, CYP2C9 act inactive, CYP2C9 inh 71.2 and Pyk2 oligo antag inactive.
Screening O=C(NCCCn1ccnc1)c1cn(Cc2ccc(F)cc2)nn1 returned Cav32 inh inactive, CYP2C19 act inactive, CYP2C19 inhib 94, CYP2C9 act inactive, CYP2C9 inh 60 and Pyk2 oligo antag inactive.
Cc1ccc(S(=O)(=O)Nc2cccc3cccnc23)cc1 was read as Cav32 inh inactive, CYP2C19 act inactive, CYP2C19 inhib inactive, CYP2C9 act inactive, CYP2C9 inh inactive and Pyk2 oligo antag inactive.
`Cc1cc(C)c(S(=O)(=O)c2ccccc2)c(OC(=O)c2c(Cl)cc(Cl)cc2Cl)n1` gave Cav32 inh -6.48, CYP2C19 act inactive, CYP2C19 inhib 53.0, CYP2C9 act inactive, CYP2C9 inh inactive and Pyk2 oligo antag inactive.
`Cc1nn(Cc2ccc(Cl)cc2Cl)c(C)c1NC(=O)C1C2CCC(O2)C1C(=O)O` (configuration not stated) gave Cav32 inh inactive and Pyk2 oligo antag inactive.
Screening Cc1nn(-c2cc(N3CCCCCC3)ccc2[N+](=O)[O-])c(=O)c2ccccc12 returned Cav32 inh inactive, CYP2C19 act inactive, CYP2C19 inhib inactive, CYP2C9 act inactive, CYP2C9 inh inactive and Pyk2 oligo antag -4.14.
For c1ccc(-c2cnnc(N3CCCCC3)n2)cc1 the results were Cav32 inh inactive, CYP2C19 act inactive, CYP2C19 inhib 83, CYP2C9 act inactive, CYP2C9 inh inactive and Pyk2 oligo antag inactive.
COc1ccc(N2C(=O)NC3CC2(C)Oc2ccc(Br)cc23)cc1OC (configuration not stated) was read as CYP2C19 act inactive, CYP2C19 inhib inactive, CYP2C9 act inactive, CYP2C9 inh 74.1 and Pyk2 oligo antag inactive.
COc1cc(SC)ccc1C(=O)Nc1ccccc1C#N was read as Cav32 inh inactive, CYP2C19 act inactive, CYP2C19 inhib inactive, CYP2C9 act inactive, CYP2C9 inh inactive and Pyk2 oligo antag inactive.
`COc1ccccc1CNC(=O)c1c(-c2ccccc2)nn(-c2ccccc2)c1C` gave Cav32 inh inactive, CYP2C19 act inactive, CYP2C19 inhib inactive, CYP2C9 act inactive, CYP2C9 inh inactive and Pyk2 oligo antag inactive.
O=C1c2ccccc2NC(c2ccccn2)N1c1ccc(Cl)cc1 (configuration not stated) was read as Cav32 inh inactive, CYP2C19 act inactive, CYP2C19 inhib inactive, CYP2C9 act inactive, CYP2C9 inh 62.9 and Pyk2 oligo antag inactive.
For Cc1ccc(NC(=O)CN(c2cc(C)cc(C)c2)S(=O)(=O)c2c(C)noc2C)nc1 the results were Cav32 inh -4.5, CYP2C19 act inactive, CYP2C19 inhib inactive, CYP2C9 act inactive and CYP2C9 inh 71.8.
Cc1cccc(C)c1NC(=S)NNc1ncc(C(F)(F)F)cc1Cl was read as Cav32 inh inactive, CYP2C19 act inactive, CYP2C19 inhib 75, CYP2C9 act inactive, CYP2C9 inh inactive and Pyk2 oligo antag inactive.
For CCC1=NNc2cccc3c(OC)ccc1c23 the results were Cav32 inh inactive, CYP2C19 act inactive, CYP2C19 inhib inactive, CYP2C9 act inactive and CYP2C9 inh inactive.
Screening CCOc1ccc(C(=O)NCc2cccnc2)cc1 returned Cav32 inh inactive, CYP2C19 act inactive, CYP2C19 inhib inactive, CYP2C9 act inactive, CYP2C9 inh inactive and Pyk2 oligo antag inactive.
